Only a selection was taken, and hits are over-represented in it overall.
ALR inh: inhibitors of human ALR sulfhydryl oxidase, primary screen, biochemical, H2O2 detection, HRP-luminol luminescence, single point; FAD-linked sulfhydryl oxidase ALR (Homo sapiens), P55789; purified ALR, DTT oxidation; inhibition, % (concentration not given with the values); 3.8% of 290,000 active; AID 485317, 2010;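 active = mean replicate inhibition above about 79%, with every replicate also reaching it, limit read from the data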
PDI turbidity: inhibitors of human PDI, primary screen, biochemical, turbidity, single point, plate reader; inhibition, % at 10 µM; 0.052% of 350,000 active; PDI insulin aggregation turbidity, A650, 90 min; Protein disulfide-isomerase (Homo sapiens), P07237; AID 588391, 2011;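 active = mean inhibition across replicates of 30% or more, whatever share of single replicates reach that level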
Target sequence (P07237 whole entry, looked up): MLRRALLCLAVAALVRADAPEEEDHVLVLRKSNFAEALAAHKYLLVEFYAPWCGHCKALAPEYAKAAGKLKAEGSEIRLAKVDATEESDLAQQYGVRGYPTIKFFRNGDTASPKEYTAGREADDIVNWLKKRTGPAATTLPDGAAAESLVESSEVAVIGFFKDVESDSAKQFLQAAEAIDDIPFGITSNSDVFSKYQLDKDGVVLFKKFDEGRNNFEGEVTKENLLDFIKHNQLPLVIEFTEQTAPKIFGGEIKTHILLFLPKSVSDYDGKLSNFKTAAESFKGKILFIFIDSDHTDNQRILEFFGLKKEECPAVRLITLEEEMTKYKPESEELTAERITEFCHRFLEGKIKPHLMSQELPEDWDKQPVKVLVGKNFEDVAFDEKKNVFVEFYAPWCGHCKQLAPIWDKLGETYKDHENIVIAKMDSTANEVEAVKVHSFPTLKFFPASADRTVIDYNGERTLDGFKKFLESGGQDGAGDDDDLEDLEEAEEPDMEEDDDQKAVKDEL
ARNT TACC3 PPI: disruptors of ARNT/TACC3 protein interaction, primary screen, biochemical, AlphaScreen, single concentration; Transforming acidic coiled-coil-containing protein 3 (Homo sapiens), Q9Y6A5; AlphaScreen His-ARNT PAS-B/GST-TACC3 binding, luminescence; TACC3 fragment carries E629A point mutation; inhibition, % at 9.99 µM; 0.66% of 390,000 active; AID 623870, 2012;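 active = mean inhibition of replicates at least 50% and at least half of replicates each reaching 50%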;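 note: 0% = complete ARNT plus TACC3 wells and 100% = ARNT alone without TACC3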
PglD DTNB: C. jejuni PglD acetyltransferase inhibitors, primary screen, biochemical, DTNB colorimetric, single point | UDP-N-acetylbacillosamine N-acetyltransferase PglD (Campylobacter jejuni) | purified PglD enzyme, DTNB colorimetric CoA detection | inhibition, % at 12.5 µM | 0.098% of 360,000 active; in the data active = inhibition above about 16%, passing the limit was not always enough
ERp5 inh: inhibitors of ERp5-driven insulin aggregation, primary screen, biochemical, turbidity, absorbance 650 nm, single point; 90 min; 0.05% of 350,000 active; inhibition, % at 9.99 µM; AID 651711, 2012; Protein disulfide-isomerase A6 (Homo sapiens), Q15084;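 active = mean replicate inhibition above about 25%, with every replicate also reaching it, limit read from the data, passing the limit was not always enough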
CendR NRP1 mod: modulators of CendR peptide binding to NRP-1, primary screen, biochemical, fluorescence polarization, uHTS; Neuropilin-1 (Homo sapiens), O14786; FAM-RPARPAR peptide binding to NRP-1; inhibition, % at 25 µM; 0.85% of 360,000 active; AID 602438, 2012;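 active = inhibition or corrected inhibition above about 18%, plus a signal ratio from 0.5 to 1.5, limit read from the data, passing the limit was not always enough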
PglD confirm: PglD acetyltransferase inhibitors, confirmation, biochemical, DTNB absorbance, single point, cherry-picked samples; 320 tested, under 10 active; Purified C. jejuni PglD, DTNB absorbance 412 nm; inhibition, % at 20 µM; shares compounds with PglD DTNB;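 active = mean inhibition across replicates of at least 20% with every single replicate also at 20% or more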;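 note: initial rate of CoA release by acetyl transfer from AcCoA to the UDP-4-amino sugar; 0% = median of neutral control wells and 100% = median of positive control wells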
Active calls of the source: *; / = no result shown.

SMILES	ALR inh	PDI turbidity	ARNT TACC3 PPI	PglD DTNB	ERp5 inh	CendR NRP1 mod	PglD confirm
O=C(NCCN1CCCC1)[C@@H]1[C@@H](CO)[C@@H]2Cn3c(cccc3=O)[C@H]1N2C(=O)NC1CCCC1	/	/	/	/	6	/	/
CCOc1cc(C2NC(=O)NC(c3ccccc3)=C2C(C)=O)ccc1OC(C)=O (centres undefined)	1	0	-25	23*	-2	1	-4
O=C(Nc1cccc(F)c1)N1CC(=O)N2[C@H](C1)[C@H](c1ccc(-c3ccccc3)cc1)[C@@H]2CO	/	/	/	/	13	/	/
c1csc(-c2ccc3nncn3c2)c1	/	21	/	36*	5	-37	0
O=C(CCN1CCCCC1)NCC[C@H]1CC[C@H](NC(=O)Nc2ccc(F)cc2)[C@@H](CO)O1	/	/	-10	-3	4	/	/
CCC(=O)N[C@H]1CC[C@@H](CCn2cc(-c3cccc(OC)c3)nn2)O[C@@H]1CO	/	/	8	-2	0	/	/
CCN(CC)CCn1c2c(c(SCC(=O)Nc3nc4ccc(C)cc4s3)nc1=O)CCC2	21	3	1	2	2	10	/
c1ccc(CNCCN2CCNCC2)nc1	-8	0	66*	30*	/	0	-50
Cc1ccc(-c2nc(CS(=O)(=O)CC(=O)NC3CC3)c(C)o2)cc1	-2	2	-23	3	5	7	/
COc1ccc(S(=O)(=O)N(C)C[C@@H]2OCCCC[C@@H](C)Oc3ccc(NC(=O)c4ccccc4)cc3C(=O)N([C@H](C)CO)C[C@H]2C)cc1	/	/	-6	3	1	/	/
CCCNC(=O)Nc1ccc2c(c1)C(=O)N(C)[C@H]1CC[C@H](CC(=O)OC)O[C@@H]1CO2	/	/	/	/	0	/	/
COC(=O)c1ccc(O)c(Sc2cc(C(=O)OC)ccc2O)c1	88*	-1	0	-2	/	12	/
O=C1NC2(CCCCCC2)C(=O)N1Cc1cccc([N+](=O)[O-])c1	/	-2	0	20*	4	3	0
COc1ccccc1C(=O)/C=C/c1ccc(N2CCCCC2)c([N+](=O)[O-])c1	3	-6	-4	-1	-7	2	/
O=C(NCCCN=C1NS(=O)(=O)c2ccccc21)c1ccncc1	-9	-4	1	25*	/	-4	2
CN(C)CCCNC(=O)C[C@H]1CC[C@@H](NC(=O)Cc2cccnc2)[C@@H](CO)O1	/	/	-4	-2	7	/	/
CC1CCCN(S(=O)(=O)c2ccc(Cl)s2)C1 (centres undefined)	-6	-4	-2	26*	4	-3	12
O=C1C2C3C=CC(C3)C2C(=O)N1Cc1ccccc1 (centres undefined)	8	9	2	22*	/	-3	-14
COC(=O)CSc1nnc(-c2ccc(OC)c(OC)c2)o1	-1	5	/	/	-12	-1	/
CCOc1ccc(-c2[nH]nc3c2C(c2ccc(O)cc2)C(C#N)=C(N)O3)cc1 (centres undefined)	54	1	0	/	2	3	/
CCCCCn1c(=O)c(Cc2ccccc2)c(O)c2ccccc21	5	-8	5	22*	/	0	2
C[C@H]1CN([C@@H](C)CO)C(=O)c2cccc(NC(=O)Nc3ccccc3)c2O[C@H]1CN(C)C(=O)NC1CCCCC1	/	/	/	0	-2	/	/
COc1ccc(C(C(=O)NCC2CCCO2)N(C(=O)CNC(=O)c2ccco2)c2ccc(C)c(C)c2)cc1OC (centres undefined)	-2	9	-1	22*	1	-2	-4
COc1ccc(CN(C)C[C@H]2Oc3ccc(NS(=O)(=O)c4ccccc4)cc3CC(=O)N([C@@H](C)CO)C[C@H]2C)cc1	/	/	-5	4	-3	/	/
COc1ccc(-c2cnnc(N/N=C/c3ccc(O)c(OC)c3)n2)cc1	16	8	19	26*	/	-6	6
SMILES	ALR inh	PDI turbidity	ARNT TACC3 PPI	PglD DTNB	ERp5 inh	CendR NRP1 mod	PglD confirm
COCCNC(=O)C[C@H]1C[C@H]2c3cc(NC(=O)NC4CCCCC4)ccc3O[C@H]2[C@@H](CO)O1	/	/	-4	0	-6	/	/
Cc1ccc(S(=O)(=O)N(C)C[C@H]2Oc3ccc(NC(=O)CCC(F)(F)F)cc3CC(=O)N([C@@H](C)CO)C[C@@H]2C)cc1	/	/	7	3	0	/	/
C[C@H](CO)N1C[C@H](C)[C@H](CN(C)C(=O)Nc2ccccc2)Oc2ncc(C#CC3CC3)cc2C1=O	/	/	1	0	-4	/	/
O=C(NC(=S)NNC(=O)[C@H]1C[C@@H]1c1ccccc1)c1ccc(F)cc1	26	-6	0	-8	0	-6	/
CN(C)C(=O)C[C@@H]1CC[C@@H]2[C@@H](COc3ccc(NC(=O)Nc4cccc(Cl)c4)cc3C(=O)N2C)O1	/	/	-2	-1	-2	/	/
CS(=O)(=O)N(CC(=O)NCCSc1ccccn1)c1cccc2ccccc12	3	-3	-1	20*	0	13	-3
CSCC[C@H](NC(=O)COc1cc2c(c3oc(=O)c(C)c(C)c13)CCC(C)(C)O2)C(=O)O	/	3	7	27*	-1	2	-1
CCOC(=O)c1[nH]c(C)c(C)c1C	-10	3	-1	25*	/	7	-1
COc1ccc2c3c(n(C)c2c1)[C@H](CO)N(CC1CC1)CC31CN(C(=O)c2ccc3c(c2)OCO3)C1	/	/	/	/	-4	/	/
O=C(NC1CCCCCCC1)c1ccccc1O	/	2	-5	6	/	-2	/
COc1cccc(NC(=O)N(C)C[C@@H]2Oc3cc(-c4ccccc4F)ccc3S(=O)(=O)N([C@H](C)CO)C[C@@H]2C)c1	/	/	4	1	-6	/	/
CC(Sc1nnc(N)s1)C(=O)Nc1ccc(N2CCOCC2)cc1 (centres undefined)	47	-2	-1	21*	/	0	0
CCOC(=O)c1ccc(NC(=S)N2CCC(O)CC2)cc1	0	2	/	24*	0	13	6
Cc1ccc(S(=O)(=O)N(C)C[C@@H]2Oc3c(NC(=O)c4cnccn4)cccc3C(=O)N([C@H](C)CO)C[C@H]2C)cc1	/	/	-14	5	-7	/	/
O=C(/C=C/c1ccc(N2CCCCC2)c([N+](=O)[O-])c1)c1ccc(O)cc1	4	85*	7	2	-1	9	/
